Each structure is given as a SMILES string. Where a name gives a salt, the structure may show the parent alone. The campaign covered roughly 1,700 compounds. About 15 (0.9%) showed activity.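 The calls were made as follows: active = infection cut by 80% or more with cell growth above 90% in both runs; inactive = the rest.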 For the sample, actives were picked, then their nearest neighbours and some compounds at random.

The assay has as its system HSV-1 strain 17 YFP-ICP4 in A549. Nature of the assay: HSV-1 infection relative to DMSO (ICP4-YFP per H2B-RFP signal); higher = more viral infection (less antiviral activity), active = hit call of the paper. As to conditions: 10 µM; 48 h; MOI: 0.1. On the procedure:
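Selleck FDA-approved library (L1300) screened in duplicate at 10 µM on A549 H2B-mRuby cells in 384-well plates, infected with HSV-1 strain 17 YFP-ICP4 at MOI 0.1 one hour before drug addition. Imaged after 2 days at 37°C. Cell growth (H2B-RFP) and infection (ICP4-YFP) are expressed as % of DMSO-treated wells. Hits: growth >90% and infection <20% of DMSO.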
On to `Cc1c(O)cccc1C(=O)N[C@@H](CSc1ccccc1)[C@H](O)CN1C[C@H]2CCCC[C@H]2C[C@H]1C(=O)NC(C)(C)C` [Nelfinavir Mesylate], for which the HSV-1 infection is 9.57% (active). The same measure for `Cc1c(C(C)C)c(=O)n(-c2ccccc2)n1C` [Propyphenazone (4-Isopropylantipyrine)]: 98.5% (inactive); for `CCCCCCC(=O)O[C@H]1CC[C@H]2[C@@H]3CCC4=CC(=O)CC[C@]4(C)[C@H]3CC[C@]12C` [Testosterone Enanthate]: 66.7% (inactive); for `C=C[C@@H]1C[C@]1(NC(=O)[C@@H]1C[C@@H]2CN1C(=O)[C@H](C(C)(C)C)NC(=O)O[C@@H]1C[C@H]1CCCCCc1nc3ccc(OC)cc3nc1O2)C(=O)NS(=O)(=O)C1CC1` [Grazoprevir]: 119% (inactive). The same measure for `CCCCCCCCCCCCC[N+](C)(C)Cc1ccccc1` [Benzalkonium chloride]: 65.3% (inactive); for `NC(=O)[C@@H](CCC(F)(F)F)N(Cc1ccc(-c2ncon2)cc1F)S(=O)(=O)c1ccc(Cl)cc1`: 95.4% (inactive). The same measure for `CCNC(=O)[C@@H]1CCCN1C(=O)[C@H](CCCN=C(N)N)NC(=O)[C@H](CC(C)C)NC(=O)[C@@H](C)NC(=O)[C@H](Cc1ccc(O)cc1)NC(=O)[C@H](CO)NC(=O)[C@H](Cc1c[nH]c2ccccc12)NC(=O)[C@H](Cc1cnc[nH]1)NC(=O)[C@@H]1CCC(=O)N1` [Alarelin Acetate]: 90.9% (inactive); for `CC1=C(C(=O)OC(C)C)C(c2cccc([N+](=O)[O-])c2)C(C(=O)OC2CN(C(c3ccccc3)c3ccccc3)C2)=C(N)N1` (centres undefined) [Azelnidipine]: 121% (inactive).

Consider `O=C1/C(=C2\Nc3ccc(S(=O)(=O)O)cc3C2=O)Nc2ccc(S(=O)(=O)O)cc21` [Indigo carmine], for which the HSV-1 infection was 101% (inactive). The same measure for `C[C@@H](O)[C@H]1C(=O)N2C(C(=O)O)=C(S[C@@H]3CN[C@H](C(=O)Nc4cccc(C(=O)O)c4)C3)[C@H](C)[C@H]12` [Ertapenem sodium]: 109% (inactive). The same measure for `CCC[C@@H]1C[C@@H](C(=O)N[C@@H]([C@H]2O[C@H](SC)[C@H](O)[C@@H](O)[C@H]2O)[C@H](C)Cl)N(C)C1` [Clindamycin]: 83.9% (inactive); for `CCC[C@@H]1C[C@@H](C(=O)N[C@@H]([C@H]2O[C@H](SC)[C@H](O)[C@@H](O)[C@H]2O)[C@@H](C)O)N(C)C1` [Lincomycin Hydrochloride Monohydrate]: 86.4% (inactive); for `CCC[C@@H]1C[C@@H](C(=O)N[C@@H]([C@H]2O[C@H](SC)[C@H](OP(=O)(O)O)[C@@H](O)[C@H]2O)[C@H](C)Cl)N(C)C1` [Clindamycin Phosphate]: 125% (inactive). The same measure for `CCC[C@@H]1C[C@@H](C(=O)N[C@@H]([C@H]2O[C@H](SC)[C@H](O)[C@@H](O)[C@H]2O)[C@H](C)Cl)N(C)C1` [Clindamycin HCl]: 87.2% (inactive); for `CCC[C@@H]1C[C@@H](C(=O)N[C@@H]([C@H]2O[C@H](SC)[C@H](O)[C@@H](O)[C@H]2O)[C@@H](C)O)N(C)C1` [Lincomycin HCl]: 15.9% (active). As for `CC(C)C(Br)C(=O)NC(N)=O` (centres undefined) [Bromisoval], the HSV-1 infection is 117% (inactive). The same measure for `N#Cc1ccc(Oc2ccc3c(c2)COB3O)cc1` [Crisaborole (AN2728)]: 95.1% (inactive). Consider `CNC(C)Cc1ccccc1OC` (centres undefined) [Methoxyphenamine Hydrochloride], for which the HSV-1 infection was 110% (inactive). The same measure for `Nc1nc(CC(=O)Nc2ccc(CCNC[C@H](O)c3ccccc3)cc2)cs1` [Mirabegron]: 104% (inactive); for `O=C(O)CCn1c2c(c3ccccc31)C[C@H](NS(=O)(=O)c1ccc(F)cc1)CC2` [Ramatroban]: 96.2% (inactive). The same measure for `O=C(NC[C@H](O)CO)c1ccncc1Nc1ccc(I)cc1F`: 34.8% (inactive); for `CC[C@H](C)[C@@H]1NC(=O)[C@H](Cc2ccc(O)cc2)NC(=O)[C@@H](N)CSSC[C@@H](C(=O)N2CCC[C@H]2C(=O)N[C@@H](CC(C)C)C(=O)NCC(N)=O)NC(=O)[C@H](CC(N)=O)NC(=O)[C@H](CCC(N)=O)NC1=O` [Oxytocin (Syntocinon)]: 82.7% (inactive). The same measure for `CCS(=O)(=O)N1CCN(c2ccc(Nc3ncc(C(N)=O)c(NC4CC4)n3)cc2)CC1`: 25.3% (inactive). `CC(C)C[C@H](NC(=O)CNC(=O)[C@H](Cc1ccc(O)cc1)NC(=O)[C@H](CO)NC(=O)[C@H](Cc1c[nH]c2ccccc12)NC(=O)[C@H](Cc1cnc[nH]1)NC(=O)[C@@H]1CCC(=O)N1)C(=O)N[C@@H](CCCNC(=N)N)C(=O)N1CCC[C@H]1C(=O)NCC(N)=O` [Gonadorelin Acetate]: the HSV-1 infection was 117% (inactive). The same measure for `NCC(=O)O` [Glycine]: 95.8% (inactive); for `CCCN(CCc1cccs1)[C@H]1CCc2c(O)cccc2C1` [Rotigotine]: 27.9% (inactive); for `CCCCCCCN(CC)CCCC(O)c1ccc(NS(C)(=O)=O)cc1` (centres undefined) [Ibutilide Fumarate]: 84.3% (inactive). The same measure for `O.O.O.O=C([O-])C1[O][Sb]2[O]C(=O)C([O]2)C(C(=O)[O-])[O][Sb]2[O]C(=O)C1[O]2.[K+].[K+]` (centres undefined) [Antimonyl potassium tartrate trihydrate]: 80.2% (inactive). For the molecule `COC(=O)C1=C(C#N)NC(C)=C(C(=O)OC(C)C)C1c1cccc([N+](=O)[O-])c1` (centres undefined) [Nilvadipine], the HSV-1 infection is 95.1% (inactive). The same measure for `Cc1onc(-c2c(F)cccc2Cl)c1C(=O)N[C@@H]1C(=O)N2[C@@H]1SC(C)(C)[C@@H]2C(=O)O` [Flucloxacillin sodium]: 114% (inactive); for `O=C(Nc1cccc2c(=O)cc(-c3nnn[nH]3)oc12)c1ccc(OCCCCc2ccccc2)cc1` [Pranlukast]: 79.1% (inactive).

For `OB1OCc2cc(F)ccc21` [Tavaborole (AN-2690)], the HSV-1 infection was 115% (inactive). The same measure for `CCOc1cc(N)c(Cl)cc1C(=O)NCC1CN(Cc2ccc(F)cc2)CCO1` (centres undefined) [Mosapride]: 97.6% (inactive); for `CCOc1cc(N)c(Cl)cc1C(=O)NCC1CN(Cc2ccc(F)cc2)CCO1` (centres undefined) [Mosapride Citrate]: 96.7% (inactive).

The values are drawn from the supplement of paper PMC11537057.
